An excerpt weighted towards active compounds, which were near 0.83% of everything screened.
UCHL1 block: blocks human UCHL1 ubiquitin-rhodamine cleavage; P09936; purified UCHL1, Ub-rhodamine cleavage fluorescence; inhibition, % at 20 µM; hit rate 0.2% among 47,000; AID 1645859
USP7 block: blocks human USP7 ubiquitin-rhodamine cleavage. hit rate 0.3% among 47,000. purified USP7, Ub-rhodamine cleavage fluorescence. inhibition, % at 20 µM. Q93009
Target sequence (Q93009 whole entry, looked up): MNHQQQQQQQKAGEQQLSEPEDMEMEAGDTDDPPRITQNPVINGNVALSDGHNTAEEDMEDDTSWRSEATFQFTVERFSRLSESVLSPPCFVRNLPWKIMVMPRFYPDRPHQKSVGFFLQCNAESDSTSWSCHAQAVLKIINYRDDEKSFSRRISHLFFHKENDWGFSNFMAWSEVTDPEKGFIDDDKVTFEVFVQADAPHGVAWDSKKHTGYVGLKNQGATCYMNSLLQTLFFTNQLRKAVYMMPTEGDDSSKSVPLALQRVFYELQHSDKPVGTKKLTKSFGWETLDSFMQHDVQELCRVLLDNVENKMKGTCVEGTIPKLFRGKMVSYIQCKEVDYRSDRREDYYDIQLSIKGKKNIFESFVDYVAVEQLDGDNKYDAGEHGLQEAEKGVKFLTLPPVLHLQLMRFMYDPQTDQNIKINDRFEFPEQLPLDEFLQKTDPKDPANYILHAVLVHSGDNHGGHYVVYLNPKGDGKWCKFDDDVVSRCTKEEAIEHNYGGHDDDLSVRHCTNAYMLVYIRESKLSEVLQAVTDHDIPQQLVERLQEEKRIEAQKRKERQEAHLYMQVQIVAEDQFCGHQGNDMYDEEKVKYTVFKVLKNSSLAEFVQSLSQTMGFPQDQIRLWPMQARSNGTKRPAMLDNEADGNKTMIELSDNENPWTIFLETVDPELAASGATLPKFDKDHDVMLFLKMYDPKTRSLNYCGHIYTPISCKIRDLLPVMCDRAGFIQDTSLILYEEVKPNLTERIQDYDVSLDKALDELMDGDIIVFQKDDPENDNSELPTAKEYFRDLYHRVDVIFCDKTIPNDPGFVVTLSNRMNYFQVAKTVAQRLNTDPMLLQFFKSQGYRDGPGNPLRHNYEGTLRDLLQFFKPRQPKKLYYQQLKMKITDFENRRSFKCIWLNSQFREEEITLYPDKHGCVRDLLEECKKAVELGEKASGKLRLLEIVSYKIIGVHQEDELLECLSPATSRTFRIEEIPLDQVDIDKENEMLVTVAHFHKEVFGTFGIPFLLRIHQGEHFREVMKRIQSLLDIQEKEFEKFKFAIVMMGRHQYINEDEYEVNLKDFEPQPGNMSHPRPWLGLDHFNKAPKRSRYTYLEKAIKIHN
OTUD3 inh: blocks human OTUD3 ubiquitin-rhodamine cleavage; purified OTUD3, Ub-rhodamine fluorescence, 2 h; Q5T2D3; hit rate 0.7% among 47,000; inhibition, % at 25 µM; AID 1645858
Hits are given with their value; - = inactive; . = not tested or not shown. No stated cut-off is given here; in the data, active means inhibition above about 30%; inactive means the rest.

SMILES	UCHL1 block	USP7 block	OTUD3 inh
Cc1nn(-c2ccc(F)cc2)c(C)c1S(=O)(=O)N1CCC(C)CC1	-	-	-
COCCCNC(=O)c1ccc(Cn2c(=O)c3ccccc3n(CC(=O)NCc3ccco3)c2=O)cc1	-	-	-
c1cncc(-c2cnc3sc(NCc4ccc5c(c4)OCO5)nn23)c1	-	-	60
COc1ccccc1CNC(=O)c1cccc(Nc2nc3ccccc3n3cnnc23)c1	-	-	-
C=C1Nc2ccccc2C(=O)N1c1cccc(NC(=O)c2ccc(C)c(C)c2)c1	-	-	30
COc1ccc(-c2nn(-c3ccccc3)c3[nH]c(=O)c(CNc4ccc5c(c4)OCCO5)cc23)cc1OC	-	30.6	-
Cc1ccc(C(=O)c2cn(CC(=O)Nc3ccc4c(c3)OCO4)c3ccccc3c2=O)cc1	-	33.4	-
O=C(Nc1ccc2n[nH]nc2c1)c1ccc(Cl)c(Cl)c1	-	-	40
COc1ccc(CSc2nc3ccncc3n2CC(=O)Nc2ccc(C)cc2C)cc1	-	-	34
COc1ccccc1OCCSc1nnc(-c2ccc3c(c2)OCCCO3)n1C	-	77.9	-
Cc1ccc(C(=O)c2cn(CC(=O)Nc3ccc(F)c(F)c3)c3ccc(F)cc3c2=O)cc1	-	-	-
O=C(Nc1ccccc1)C1COc2ccccc2C1 (stereo not drawn)	-	-	-
CC(Sc1n[nH]c2nc3ccccc3n12)C(=O)Nc1ccc2c(c1)OCCO2 (stereo not drawn)	-	-	34.0
CC[C@@H]1CCC[C@H](C)CC[C@@H](O[C@@H]2O[C@@H](C)[C@@H](O)[C@@H](N)[C@H]2O)[C@H](CC)CCCNC1=O	-	-	36
Fc1ccc(CNc2nn3c(-c4cccnc4)cnc3s2)cc1	-	-	-
FC(F)(F)c1cnc(N2CCC(c3ncn[nH]3)CC2)c(Cl)c1	-	-	-
Cc1ccc(NC(=O)c2cn(CC(O)c3ccc4c(c3)OCO4)nn2)cc1 (stereo not drawn)	-	-	-
CCOc1ccc2c(c1)c(=O)c(C(=O)c1ccc(C)cc1)cn2CC(=O)Nc1ccc(C)c(C)c1	-	59.3	-
O=C(Cn1c(=O)c2sccc2n(Cc2ccc([N+](=O)[O-])cc2)c1=O)NCCc1ccccc1	-	-	-
N#C/C(=C\c1ccc(OCc2cccc(C(=O)O)c2)cc1)c1ccc(F)cc1	-	31	-
Cc1cc(NC(=O)CN2[C@H](Cc3ccccc3)C[C@]3(C)NC(=O)CCC[C@H]23)nn1C	-	-	-
O=C1c2cccnc2C(Nc2ccccc2F)N1Cc1ccco1 (stereo not drawn)	-	-	-
COc1ccc(S(=O)(=O)NCCSc2ccccc2)cc1Br	-	-	-
COCCN1CCC12CCN(C(=O)c1ccc(-n3cccc3)cc1)C2 (stereo not drawn)	-	-	-
O=C(O)CC(CC(=O)Nc1ccc(Br)cc1)c1c(Cl)cccc1Cl (stereo not drawn)	-	.	-
SMILES	UCHL1 block	USP7 block	OTUD3 inh
COc1ccc(OC[C@@H]2C3CCC(C3)N2C(=O)c2snnc2C)cc1 (stereo partly drawn)	-	-	-
Cc1ccccc1Cn1cc(S(=O)(=O)N2CCCCCC2)ccc1=O	-	-	-
O=C(CCSc1nnnn1-c1ccccc1)Nc1cc(C(F)(F)F)ccc1Cl	-	35	-
Cc1c(Cl)cccc1NS(=O)(=O)c1ccc(NC(=O)Nc2ccccc2)cc1	-	-	-
CCCCN1CC(C(=O)Nc2ccc(C(=O)Nc3ccc(F)c(Cl)c3)cc2)CC1=O (stereo not drawn)	-	-	-
COc1ccc(-c2nn(-c3ccccc3)c3[nH]c(=O)c(CNCc4cccs4)cc23)cc1OC	-	-	-
O=C(Cn1c(=O)[nH]c2ccccc2c1=O)NCc1ccccc1Cl	-	-	-
CN(C)c1ccc(CNc2nn3c(-c4cccnc4)cnc3s2)cc1	-	-	40
CCOc1ccc(NC(=O)Cn2c(=O)n(CC(=O)NCc3ccc(C)cc3)c(=O)c3sccc32)cc1	-	-	-
CCn1cc2c(n1)c(=O)n(Cc1ccccc1)c(=O)n2CC(=O)Nc1ccc(C(C)C)cc1	-	-	-
CCOc1ccc2c(c1)c(=O)c(C(=O)c1ccc(C)cc1)cn2CC(=O)Nc1ccc(C)cc1	-	59.6	-
C[C@@H]1OC2=C(C(=O)c3cccc(O)c3C2=O)[C@H](O)[C@@H]1O	32	-	67
Cc1nc(-c2cc(C)[nH]n2)cc(C2CCN(S(C)(=O)=O)CC2)n1	-	-	-
CCC(C(=O)Nc1ccc(-c2nc3cccnc3s2)cc1)c1ccccc1 (stereo not drawn)	-	-	-
COc1ccc(OC)c(-n2c(SCC(=O)N3CCc4ccccc43)nnc2-c2cccc(S(=O)(=O)N(C)C)c2)c1	-	-	32
CCN(CC)c1ccc(-c2noc(CN3CCC4(CC3)OCCO4)n2)cn1	-	-	-
COc1ccc(OC)c(CCNC(=O)C2c3ccccc3C(=O)N(C)C2c2cccs2)c1 (stereo not drawn)	-	-	-
COc1ccccc1-n1c(SCC(=O)N2CCc3ccccc32)nnc1-c1ccncc1	-	-	-
O=C(Cn1c(=O)n(Cc2ccc(F)cc2)c(=O)c2ncccc21)NCc1ccc(F)cc1	-	-	-
Cc1nn(-c2ccccc2)c2c1C1(C(=O)Nc3ccccc31)N1C(=N2)Sc2ccccc21 (stereo not drawn)	-	82.7	-
COC(=O)c1ccc(CSc2nc3ccncc3n2CC(=O)N2CCCC2)cc1	-	-	-
Cc1nc(N2CCCC2)c2oc3ccc(Cl)cc3c2n1	-	-	-
O=C(Cn1cc(C(=O)c2ccccc2)c(=O)c2cc3c(cc21)OCCO3)Nc1ccc2c(c1)OCO2	-	-	-
O=c1cc(-c2ccc(O)c(O)c2)oc2cc(O[C@@H]3O[C@H](CO)[C@@H](O)[C@H](O)[C@H]3O)cc(O)c12	31.4	36.1	97.5
CCCCCCCC[C@@H](C)[C@@H]1OC(=O)[C@H](CO)NC(=O)[C@H](C(=O)c2c[nH]c3ccccc23)NC(=O)[C@@H](CCC(=O)O)NC(=O)[C@H]1C	-	-	-
SMILES	UCHL1 block	USP7 block	OTUD3 inh
CCOc1ccc2c(c1)c(=O)c(C(=O)c1ccccc1)cn2CC(=O)Nc1ccccc1	-	-	-
CCn1c(=O)c(-c2ccc(C(=O)NCc3ccc(OC)cc3OC)cc2)nc2cccnc21	-	-	-
CC1OC2CC(O)C1(O)C1=C2C(=O)c2c(O)c3c(c(O)c2C1=O)[C@H](C)O[C@H]1CC(=O)O[C@@H]31 (stereo partly drawn)	-	-	-
O=C(NCc1ccco1)c1nn(C23CC4CC(CC(C4)C2)C3)cc1[N+](=O)[O-]	-	-	-
COc1cccc(NC(=O)Cn2cc(C(=O)c3ccc(C)cc3)c(=O)c3cc(Cl)ccc32)c1	-	34.9	-
Cc1ccc(N(Cc2nc3nc(C)cc(C)n3n2)S(=O)(=O)c2ccccc2)cc1	-	-	-
O=c1[nH]c2c(cc1CNCCc1ccccc1)c(-c1ccc(F)cc1)nn2-c1ccccc1	-	-	-
